Source: PubChem
Cycloheximide cs – counter-screen hit for Shiga toxin inhibitors, cycloheximide. cell reporter, cycloheximide protein synthesis inhibition counterscreen. max response, %. 300,000 compounds, 12% hits. AID 2314; in the data active = max response mostly above about 13%, no sharp cut-off; inactive = mostly below about 14%; note: read at 38.3 µM for the half of the compounds with a filed dose; 0% is about no effect
LmPK inhibitor – blocks Leishmania mexicana pyruvate kinase activity. Q27686. purified LmPK, Kinase-Glo ATP luminescence, 1 h. Potency, µM (top dose mostly 57.5 µM), for the others: at the top dose activity change, negative = inhibition, actives largely listed as inhibitors. 290,000 compounds, 0.37% hits. AID 1721; note: potency is the fitted concentration of half-maximal effect; % is set by controls: 0 for no effect and ±100 for the full control effect
Target sequence (Q27686 whole entry, looked up): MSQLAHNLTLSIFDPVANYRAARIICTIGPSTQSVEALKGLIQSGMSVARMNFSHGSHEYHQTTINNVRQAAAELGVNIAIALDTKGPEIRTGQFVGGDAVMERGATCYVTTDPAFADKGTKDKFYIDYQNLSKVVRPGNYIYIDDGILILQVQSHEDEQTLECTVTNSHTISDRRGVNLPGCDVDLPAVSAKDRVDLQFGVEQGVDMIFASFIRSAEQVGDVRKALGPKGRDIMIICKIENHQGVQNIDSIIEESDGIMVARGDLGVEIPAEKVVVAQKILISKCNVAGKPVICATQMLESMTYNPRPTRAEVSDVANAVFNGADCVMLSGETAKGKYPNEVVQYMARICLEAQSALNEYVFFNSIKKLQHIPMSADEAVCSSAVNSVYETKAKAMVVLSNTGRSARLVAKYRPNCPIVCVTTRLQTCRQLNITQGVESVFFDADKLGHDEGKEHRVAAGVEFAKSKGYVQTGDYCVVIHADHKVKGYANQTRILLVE
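0.1 nM LmPK, 0.5 mM PEP, 0.1 mM ADP; 50 mM imidazole pH 7.2, 7 mM MgCl2, 50 mM KCl; 1 h RT. Kinase-Glo luminescence readout, normalized to no-enzyme (full inhibition) and uninhibited wells.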
TbPYK inhibitor – T. brucei pyruvate kinase inhibition | Q57TT1 | TbPYK enzyme, Kinase-Glo Plus ATP luminescence, 45 min | Potency, µM (highest dose often 76.8 µM), without a hit: at the top dose activity, negative = inhibition, actives largely listed as inhibitors | 410,000 compounds, 0.12% hits | AID 624173; note: potency is the fitted concentration of half-maximal effect; % is set by controls: 0 for no effect and ±100 for the full control effect; nearly all actives have a fitted effect of over 50% in size
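T. brucei PYK with substrate was exposed to pin-transferred compounds across a concentration series, then started with 130 uM ADP (final). After 45 min at room temperature, Kinase-Glo Plus luminescence was read, normalized and curve-fitted.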
RE007 growth inh – less growth of the S. pombe RE007 Vpr strain; 360,000 compounds, 0.21% hits; Potency, µM (highest dose often 92.2 µM), inactives show top-dose activity change, negative = less growth, most hits filed as inhibitors; S. pombe RE007 Vpr strain, BacTiter-Glo ATP luminescence, 24 h; AID 651644; active = well fitted falling curve with a large enough effect; inconclusive = small, poorly fitted or top-dose-only effect; inactive = no such curve, though single readings can be large or run the other way; note: potency is the fitted concentration of half-maximal effect; % is set by controls: 0 for no effect and ±100 for the full control effect; nearly all actives have a fitted effect of over 50% in size
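Fission yeast strain RE007, carrying one chromosomally integrated HIV-1 vpr copy, was seeded at OD 0.01 in PMG+AL medium with 23 nL pinned compound. After 24 h at 30 °C and 99% humidity, viability was read by BacTiter-Glo luminescence.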
Shiga inhibitor – blocks Shiga toxin action in Vero cells; 290,000 compounds, 9.2% hits; inhibition, % at 38.7 µM; AID 2315; Vero cells, Shiga toxin protein synthesis inhibition reporter; in the data active = inhibition mostly above about 28%, no sharp cut-off; inactive = mostly below about 43%; note: 0% is about no effect
Giardia FBPA inh – Giardia lamblia aldolase inhibition; A8B2U2; purified Giardia FBPA; Potency, µM (highest dose often 59.6 µM), for inactives: at the top dose activity, negative = inhibition, usual class: inhibitors; 290,000 compounds, 0.71% hits; AID 2451; note: potency is the fitted concentration of half-maximal effect; % is set by controls: 0 for no effect and ±100 for the full control effect; nearly all actives have a fitted effect of over 55% in size
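40 nM FBPA preincubated 10 min at RT with compound (up to 57.5 uM final), then substrate plus GAPDH/TPI/NAD/arsenate coupling and diaphorase/resazurin added. Fluorescence read after 20 min at RT, 525/598 nm.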
An asterisk follows results filed as active; ? = inconclusive; · = no result shown; ! = not active in a repeat; [ ] = another dose, or the depositor's remark. Only a selection was taken, and hits are over-represented in it overall. Unless noted, calls come from the whole dose curve; as a rule, active = well fitted curve in the direction sought with a large enough effect; inconclusive = small, poorly fitted or top-dose-only effect, or another doubt; inactive = no such curve, though single readings can be large; an effect the other way counts as inactive or inconclusive.

SMILES	Cycloheximide cs	LmPK inhibitor	TbPYK inhibitor	RE007 growth inh	Shiga inhibitor	Giardia FBPA inh
CC(CNC(=O)c1cc(COc2ccc3ncccc3c2)on1)c1ccccc1 (stereo not drawn)	-0.8	5.9%	1.6%	-3.5%	-4.1	-1.8%
CC1(C)CC(=O)C(C=Nc2ccccc2)=C(O)C1	26.0*	-4.3%	-9.6%	20µM*	52.2	8.5%
O=C(Nc1ccc(NC(=O)c2ccco2)nc1)c1ccccn1	27.5*	?	3.4%	-27.1%	20.1	0.5%
O=c1cc(CSc2nc3ccccc3[nH]2)c2ccccc2[nH]1	27.7*	0.1%	0.4%	1.9%	52.6*	-17.7%
COC(=O)[C@H](CC(C)C)NC(=O)CC[C@H]1O[C@@H](n2ccc(=O)[nH]c2=O)[C@H](O)[C@@H]1O	·	·	-8.6%	11.5%	·	·
Cc1ccc(OCCn2nc3ccccc3n2)c(C)c1	32.5*	0.2%	4.3%	-11.6%	38.4*	-8.7%
CCCN(C(=O)c1ccco1)c1nnc(-c2ccccc2C)s1	93.6*	-2.2%	0.5%	3.0%	131.7*	-13.8%
O=C(COC(=O)c1cccs1)NC12CC3CC(CC(C3)C1)C2	28.9*	3.6%	-9.6%	10.6%	67.6	-5.2%
CCC(C)(O)c1[nH]c2ccc(C(=O)OC)cc2c1C (stereo not drawn)	22.4*	-3.2%	0.9%	-5.4%	33.6*	-8.5%
CCS(=O)(=O)c1ccc2oc(Nc3cc(Cl)ccc3OC)nc2c1	1.7	-3.4%	2.9%	-7.4%	-16.4	7.9%
CCN(Cc1ccncc1)C(=O)c1cc(COc2ccc(OC)cc2Cl)on1	42.5*	-8.1%	-1.5%	15.1%	99.5*	·
COc1ccc2c(c1)CCc1c(C(=O)N(C)c3ccccc3)noc1-2	48.9*	15.0%	-0.5%	-8.8%	123.1*	-7.4%
O=C(CSc1nc2cc(Cl)ccc2s1)c1ccco1	20.1*	4.0%	-8.5%	-24.9%	55.8	?
Cc1nc2ccccc2nc1N1CCCC1	21.8	-1.1%	-0.5%	-22.1%	39.7*	5.9%
CC(C)NCC(O)c1ccc(N)c(C#N)c1 (stereo not drawn)	·	·	-1.5%	·	·	·
CC(O)(c1ccc(F)c(F)c1)c1nc(-c2ccoc2)cs1 (stereo not drawn)	·	·	1.9%	-4.7%	·	·
O=[N+]([O-])c1cc(/C=N/N2CCN(c3ccccc3)CC2)ccc1Cl	4.5	-5.9%	2.5%	5.8%	32.6	3.6%
CC(C)(C)NC(=O)Cn1nnc(-c2cccs2)n1	31.2*	1.1%	-6.5%	6.8%	29.8*	0.7%
Cc1[nH]c2ccccc2c1C(=O)COC(=O)C1CCC(=O)N1 (stereo not drawn)	-3.4	4.2%	-2.1%	6.0%	-10.2	-0.4%
O=C(Nc1ccc(NC(=O)c2ccco2)c(Cl)c1)c1ccc2c(c1)OCCO2	26.9*	2.1%	-9.6%	7.9%	64.4*	-3.1%
CCOc1ccc2c(c1)nc(SCC(=O)c1ccc(Br)s1)n2C	1.8	-3.5%	-27.3%	-3.8%	-4.8	-14.2%
COc1cnn(-c2cccc(C)c2)c(=O)c1Cl	19.3*	3.1%	6.5%	1.6%	14.9	7.3%
O=C(NC1CCCCC1)c1cc(-c2ccc(Cl)cc2)on1	-2.3	0.0%	-1.2%	9.7%	-4.0	1.0%
O=C(Nc1ccncc1)C1CCN(S(=O)(=O)c2cccc(C(F)(F)F)c2)CC1	·	·	5.1%	-16.3%	·	·
CCc1nc(Nc2ccccc2)c2oc3ccccc3c2n1	16.7	2.4%	·	-3.5%[3.69 µM]	3.8	-23.4%
SMILES	Cycloheximide cs	LmPK inhibitor	TbPYK inhibitor	RE007 growth inh	Shiga inhibitor	Giardia FBPA inh
COc1ccc(/C=N\NC(=O)C2COc3ccccc3O2)cc1O (stereo not drawn)	19.8*	0.5%	1.3%	18.6%	62.4*	3.1%
Brc1ccc(CSc2nnc3ccccn23)cc1	25.6*	1.2%	-9.0%	1.6%	49.7*	2.5%
CC(C)CCC(=O)OC1CCC2C3CCC4=CC(=O)CC[C@]4(C)C3CC[C@]12C (stereo partly drawn)	·	·	3.9%	·	·	·
COc1cc(NC(=O)C2CC2)c(OC)cc1NC(=O)c1ccco1	-3.9	1.7%	-16.6%	-5.3%	-2.9	·
N#CCc1ccc(OC(=O)c2cccnc2Cl)cc1	·	·	-2.8%	-8.8%	·	·
C[C@H]1Cc2c(COc3ccccc3)nc3c(c2CO1)CN(C(=O)NCCc1c[nH]c2ccccc12)CC3	·	-2.9%[11.5 µM]	·	·	·	-5.9%[12.9 µM]
O=C(Nc1ccc(OC(F)(F)F)cc1)c1ccc2nc[nH]c2c1	32.8*	5.4%	-7.3%	4.1%	·	?
Cc1cccc(-c2nnc(SCC(=O)Nc3cc(C)on3)n2C)c1	1.4	-4.9%	1.5%	2.2%	-7.9	·
O=C(c1cc(COc2c(F)cccc2F)on1)N1CCc2ccccc2C1	9.9	-1.3%	2.3%	-11.6%	51.5*	1.0%
O=C(Nc1ccc(Cl)cn1)c1ccc(COc2ccccc2Br)o1	60.8*	7.3%	3.9%	-27.2%	162.2*	-3.6%
COC(=O)[C@]12CCCCC=C1N(Cc1ccc(Cl)cc1Cl)C(=O)[C@H](CC(=O)N1CCOCC1)C2	·	·	6.2%	16.7%	·	·
COc1ccc2[nH]c(=O)c3c(c2c1)OC(C)(C)C=C3	4.9	2.1%	-5.2%	19.1%	-10.0	-2.4%
Nc1nc(CSc2nc3ccccc3[nH]2)cs1	25.2*	-8.2%	1.3%	8.4%	47.1*	-17.4%
CCOC(=O)c1ccccc1NC(=O)c1cccc(F)c1	-2.6	-3.5%	-3.3%	-14.9%	-9.4	-1.4%
CCc1cc(=O)[nH]c(SCc2nc(-c3ccc(C(F)(F)F)cc3)no2)n1	·	·	-6.6%	·	·	·
CN(Cc1cnn(C)c1)Cc1nc(COc2ccccc2)no1	14.4*	-1.8%	-7.6%	7.6%	33.1	-0.8%
O=[N+]([O-])c1cc(Cl)cc(/C=N/Nc2nc3ccccc3s2)c1O	32.5*	-15.9%	-4.2%	-17.9%	41.1*	11.0%
CCN(CC)CCCNC(=O)c1ccc2c3n(nc2c1)-c1ccc(Cl)cc1CO3	·	·	1.6%	-13.1%	·	·
O=C(Cn1nc2ccccc2n1)N/N=C/c1cc(Cl)cc([N+](=O)[O-])c1O	1.5	-6.9%	-6.6%	-11.0%	-10.9	28.7%
COc1ccc(C2OC3C(CO)OC(n4cnc5c(=O)[nH]c(N)nc54)C3O2)cc1 (stereo not drawn)	·	·	·	·	·	3.4%
CC(=O)N1CCN(CC(=O)Nc2ccc3c(c2)CCC3)CC1	-1.6	4.1%	2.4%	21.5%	9.8	2.5%
O=C(c1ccc(F)cc1)c1ccc(N2CCCC2)cc1	62.7*	4.4%	1.7%	0.0%	150.7*	1.2%
Cc1ccc(S(=O)(=O)/N=C(/Sc2ccccc2C(=O)O)c2ccccc2)cc1	-10.8	-2.3%	-3.2%	8.8%	-3.7	·
O=C(COc1ccc(S(=O)(=O)NC2CCCCC2)cc1)Nc1ccc(C(F)(F)F)cc1	·	·	1.5%	·	·	·
C/C(=N\Nc1ccc(F)cc1F)c1ccccc1O	27.7*	-4.8%	-2.5%	40.4%	79.2*	-4.8%
O=C(NCc1ccccc1)c1ccc(-c2ccccc2C(F)(F)F)o1	37.1*!	0.7%	1.5%	-10.0%	11.4	-5.5%[89.2 µM]
